Bioassay records: PubChem, The Scripps Research Institute Molecular Screening Center
Most compounds without a hit are left out; they make up all but 3.4% or so of the library.
GPR151 activ – human GPR151 activation. Q8TDV0. PathHunter beta-arrestin GPR151 cells, luminescence. activation, % at 11.2 µM. actives 1% (n = 650,000). AID 1508602; in the data active = activation above about 4.9%
TEAD-YAP inh – TEAD-YAP interaction inhibition. actives 1.4% (n = 640,000). HEK-TIYL cells, TEAD-Gal4/YAP UAS-luciferase luminescence. inhibition, % at 9.12 µM. AID 1259422; in the data active = inhibition above about 32%
FBW7 activator – activators of human E3 ligase FBW7; Q969H0; AlphaScreen FBW7–phospho-cyclin E peptide binding, activator screen; normalized activity (activation), % at 26.1 µM; actives 0.13% (n = 650,000); AID 1259310; in the data active = normalized activity above about 1.9%;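 also: purified mutant Fbw7 with reduced substrate affinity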
Target sequence (Q969H0 whole entry, looked up): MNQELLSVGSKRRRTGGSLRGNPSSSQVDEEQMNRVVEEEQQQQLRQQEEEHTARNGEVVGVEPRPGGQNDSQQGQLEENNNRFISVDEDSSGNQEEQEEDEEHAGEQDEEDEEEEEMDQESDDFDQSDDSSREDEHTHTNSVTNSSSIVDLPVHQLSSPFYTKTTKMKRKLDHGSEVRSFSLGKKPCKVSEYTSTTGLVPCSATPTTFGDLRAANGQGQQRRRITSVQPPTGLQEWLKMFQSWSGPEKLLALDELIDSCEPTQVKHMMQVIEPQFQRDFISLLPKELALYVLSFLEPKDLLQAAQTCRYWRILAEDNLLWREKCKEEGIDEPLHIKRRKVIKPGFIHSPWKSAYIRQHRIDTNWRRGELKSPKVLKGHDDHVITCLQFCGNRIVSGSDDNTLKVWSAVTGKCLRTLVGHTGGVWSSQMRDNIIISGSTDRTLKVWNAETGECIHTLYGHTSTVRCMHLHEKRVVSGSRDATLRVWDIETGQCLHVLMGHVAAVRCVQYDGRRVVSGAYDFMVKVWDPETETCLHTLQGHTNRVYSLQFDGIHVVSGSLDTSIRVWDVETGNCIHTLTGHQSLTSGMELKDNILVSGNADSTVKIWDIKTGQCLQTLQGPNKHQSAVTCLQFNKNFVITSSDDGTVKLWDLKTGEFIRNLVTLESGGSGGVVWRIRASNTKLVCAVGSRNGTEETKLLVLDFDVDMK
MITF inh – inhibitors of human MITF. AlphaScreen MITF homodimerization, bead proximity signal. inhibition, % at 2.6 µM. actives 0.91% (n = 650,000). AID 1259374; in the data active = inhibition above about 50%
Hits are given with their value; – = inactive.

SMILES	GPR151 activ	TEAD-YAP inh	FBW7 activator	MITF inh
Cc1cc(NC(=O)CSc2cn(CCNC(=O)c3ccccc3C)c3ccccc23)no1	–	–	–	–
CC(=O)Oc1ccc2c(=O)c(Oc3ccccc3)c(C(F)(F)F)oc2c1	–	–	–	–
Cc1ccccc1CSc1nc(=O)n(CCCO)c2c1CCCC2	–	–	–	–
COc1cc(S(=O)(=O)N2CCc3ccccc32)c(OC)cc1Cl	–	45	–	–
COc1cc([N+](=O)[O-])cc(/C=N/NC(=O)c2cc(C)[nH]n2)c1O	–	–	–	59
COc1ccc(Br)cc1CN(CCCN(C)C)CCCN(C)C	–	–	–	–
CC(NC(=O)CCc1ccccc1)c1nnc2n1CCN(Cc1ccco1)CC2 (configuration not stated)	–	–	–	–
CCOc1ccc(-c2nnn(CC(C)=O)n2)cc1OCC	–	–	–	–
Cc1nnc(N/N=C/c2cc(Cl)ccc2O)n1N	–	–	–	–
CC(=O)Nc1cc(OC(C)=O)c2nonc2c1OC(C)=O	–	98.8	–	–
COCCCNC(=O)c1ccc(CNS(=O)(=O)c2ccc(OC)cc2)cc1	–	–	–	–
COc1ccc(-c2nc(NCCN3CCOCC3)c3ncn(-c4ccsc4)c3n2)cn1	–	35	–	–
NS(=O)(=O)c1ccc(N/N=C/c2ccc(O)c(O)c2O)c([N+](=O)[O-])c1	–	–	–	70
O=C(NCc1cccnc1)c1cc(=O)c(OCc2ccccc2)co1	–	–	–	–
CC1CCN(C(=O)CSc2ncccc2-c2nc3ccccc3[nH]2)CC1	–	49	–	–
O=C(O)/C=C1\CSc2ccc(Cl)cc2C1=O	–	–	–	–
C/C(=N\NC(=O)c1n[nH]c2c1CCC2)c1ccco1	–	52	–	–
CCc1ccc(CCC(=O)Nc2ncc(Cc3ccccc3F)s2)o1	–	–	–	–
Cc1cc(C(=O)N=c2sc3cc4c(cc3n2C)OCCO4)nn1C	–	38	–	–
Cc1ccccc1C(=O)NCCN1CCn2cc(OCc3ccccc3)c(=O)cc2C1=O	–	–	–	–
O=S(=O)(Nc1ccc(Cl)c2cccnc12)c1ccccc1	–	53	–	–
COc1ccc(-c2cc(NC(=NCc3ccco3)SC)n[nH]2)c(OC)c1	–	–	–	–
CC1=CC(=C2C(=O)c3ccccc3C2=O)C=C(C)N1C(C)C	–	67	–	–
CC(C)Nc1cc(N2CCOCC2)c2noc3c2c1C(=O)c1ccccc1-3	–	–	–	56
CCOC(=O)c1cc(C(C)C)sc1NC(=O)/C=C/C(=O)O	–	45	–	–
SMILES	GPR151 activ	TEAD-YAP inh	FBW7 activator	MITF inh
CCc1c(C)[nH]n(-c2ccc(I)cc2)c1=O	–	–	–	–
CCOC(=O)C1=C(CC)OC(N)=C(C#N)C1c1ccc(F)c(Br)c1 (configuration not stated)	–	–	–	–
Cc1csc2n1c(C(=O)c1ccccc1)c(C)[n+]2-c1ccc(Br)cc1	–	–	–	–
CC(C)(C)c1ccc(C(=O)Nc2ncc(Cc3ccc(F)cc3)s2)cc1	–	–	–	–
Cc1ccc2oc(-c3ccc(N4CCC(C)CC4)c([N+](=O)[O-])c3)nc2c1	–	93	–	–
COc1cc(Nc2nccn3c(-c4ccc5ccccc5c4)cnc23)cc(OC)c1OC	–	54	–	–
COC(=O)CCC(=O)NC(=S)Nc1sc(C)c(C)c1C(N)=O	–	52	–	–
Cc1nnc(SCC#N)n1-c1cccc(C#N)c1	–	–	–	–
CS(=O)(=O)Nc1cccc(-c2ccnc(Nc3ccccc3)n2)c1	–	68	–	–
O=C1NC(=O)/C(=C/c2ccc(-c3ccc(O)c(C(=O)O)c3)o2)S1	–	–	–	86
C=CCSc1nnc(NC(=O)COc2ccccc2F)s1	–	–	–	–
CCOC(=O)C1=C(C)NC(SC)=C(C#N)C1c1ccccc1 (configuration not stated)	–	47.3	–	–
Cc1cccc(Nc2nc3nonc3nc2Nc2ccc(F)cc2)c1C	–	35.0	–	–
COc1cccc(/C=N/NC(=O)c2cccc(NC(=O)c3ccccc3F)c2)c1O	–	64	–	–
Cc1ccc(-c2cc(-c3ccccc3)no2)c(O)c1	–	52	–	–
CCC1CCCCN1S(=O)(=O)c1cccc2nsnc12 (configuration not stated)	–	–	–	–
COc1ccc(C2CC(=O)Nc3sc4c(C)c(C#N)c(N)nc4c32)cc1OC (configuration not stated)	–	–	–	–
